Source: PubChem
KCNQ2 pot: enhances the rat KCNQ2 potassium channel. O88943. CHO-K1 KCNQ2, FluxOR thallium flux fluorescence; active compounds read high. B-score at 10 µM. 0.54% of 310,000 active. AID 2239;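 active means fluorescence ratio B-score at least 3 SD of library B-scores, with initial fluorescence B-score within 3 of them, cut at about 5.3 in these data; same plate scores as AID 2156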;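 further: B-score of peak minus minimum over baseline fluorescence ratio after K+ and Tl+ stimulus; positive B-score means potentiation of KCNQ2 with more thallium influx and brighter signal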
Target sequence (O88943 whole entry, looked up): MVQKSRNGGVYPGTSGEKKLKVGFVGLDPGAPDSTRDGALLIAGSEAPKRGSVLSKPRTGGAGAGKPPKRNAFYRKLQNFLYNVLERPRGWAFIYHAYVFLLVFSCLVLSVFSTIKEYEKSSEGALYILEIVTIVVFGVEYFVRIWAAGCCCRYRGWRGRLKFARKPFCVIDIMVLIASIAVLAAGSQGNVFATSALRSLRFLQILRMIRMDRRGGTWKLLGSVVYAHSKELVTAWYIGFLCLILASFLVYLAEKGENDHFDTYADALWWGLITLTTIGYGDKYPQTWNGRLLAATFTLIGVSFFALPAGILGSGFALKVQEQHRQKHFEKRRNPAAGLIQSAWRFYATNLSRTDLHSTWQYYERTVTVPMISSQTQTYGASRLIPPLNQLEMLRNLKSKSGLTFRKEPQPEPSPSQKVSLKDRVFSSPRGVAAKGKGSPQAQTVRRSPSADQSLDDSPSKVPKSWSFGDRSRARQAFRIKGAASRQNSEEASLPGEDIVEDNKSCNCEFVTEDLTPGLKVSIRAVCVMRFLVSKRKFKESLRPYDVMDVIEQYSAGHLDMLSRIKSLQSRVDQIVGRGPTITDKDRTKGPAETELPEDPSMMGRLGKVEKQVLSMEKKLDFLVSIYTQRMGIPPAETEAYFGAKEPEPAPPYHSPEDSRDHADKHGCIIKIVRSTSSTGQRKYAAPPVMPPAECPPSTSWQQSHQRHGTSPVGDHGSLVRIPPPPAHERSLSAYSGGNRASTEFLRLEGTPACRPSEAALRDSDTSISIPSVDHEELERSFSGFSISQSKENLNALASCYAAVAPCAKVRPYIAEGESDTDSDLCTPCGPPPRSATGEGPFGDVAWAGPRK
KCNQ2 inh: inhibitors of rat KCNQ2 potassium channel | O88943 | CHO-K1 KCNQ2, FluxOR thallium flux, 20 min; active compounds read low | B-score at 10 µM | 1.1% of 310,000 active;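 active means fluorescence ratio B-score at most minus 3 library SDs, with starting brightness B-score within 2 library SDs, cut at about -5.5 in these data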
Kir21 confirm: confirmation of mouse Kir2.1 potassium channel inhibitors; 41% of 2,300 active; Kir2.1-expressing cells, FluxOR thallium flux fluorescence; active compounds read low; Tl flux remaining, % of negative control (active compounds read low), % at 10 µM; AID 2032; shares compounds with KCNQ2 pot;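 active means Primary-screen hit whose thallium flux fell at least 3 control SD below untreated wells in both duplicates, with normal baseline fluorescence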;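 further: 0% = blank wells without stimulus and 100% = stimulated no-compound controls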
HEK293 Tl flux: counter-screen for Kir2.1 inhibitors: effect in parental HEK293 cells; FluxOR thallium flux fluorescence; 0% = unstimulated blank wells; FluxOR signal as % of negative control (100 = no effect), % at 10 µM; 19% of 2,300 active; AID 2105; shares compounds with KCNQ2 pot;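 active means dye signal at least 3 control SD above or below untreated wells in both duplicates, raw fluorescence within 3, either direction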;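 further: percent is based on the flux ratio of peak minus minimum fluorescence over baseline F0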
CHO-K1 ctr: alters thallium flux in parental CHO-K1 cells, KCNQ2 counter-screen | FluxOR thallium flux fluorescence; zero = vehicle mean+3SD, 100% = vehicle-minus-blank window | 43% of 1,200 active | shares compounds with KCNQ2 pot | activity increase over 3SD of controls, % at 10 µM | AID 2282;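 active means signal rise of at least 3 SD above the untreated control mean, in both duplicate wells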;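 further: counter screen of KCNQ2 potentiator hits so any rise reflects channel-independent effects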
KCNQ1 pot spec: selectivity of KCNQ2 potentiators: effect on human KCNQ1; AID 2283; shares compounds with KCNQ2 pot; activation over 3SD threshold, % at 10 µM; 28% of 1,200 active; CHO KCNQ1 stable, FluxOR thallium flux fluorescence; beyond 3SD, as % of vehicle-control signal;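 active means fluorescence ratio rise of at least 3 SD of vehicle wells above their mean, in both replicate wells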;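 further: 0% = vehicle mean plus 3 SD and 100% = vehicle minus unstimulated blank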
KCNQ2 pot confirm: rat KCNQ2 channel potentiator confirmation; CHO-KCNQ2 cells, FluxOR thallium flux fluorescence; 68% of 1,200 active; shares compounds with KCNQ2 pot; AID 2287; potentiation, less the hit threshold, % at 10 µM;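 active means fluorescence ratio rising 3 SD or more over the vehicle control mean in both replicates, plus primary screen hit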;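 further: peak minus minimum thallium fluorescence divided by baseline after K/Tl stimulus; 0% = vehicle mean plus 3 SD and 100% = vehicle minus unstimulated blank difference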
Kir2-1 sel: tests whether KCNQ2 potentiators also affect mouse Kir2.1. activity over 3SD threshold, % at 10 µM. shares compounds with KCNQ2 pot. HEK293 Kir2.1, FluxOR thallium flux fluorescence. 2% of 1,200 active;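 active means fluorescence ratio rise of at least 3 SD above the vehicle-control mean, seen in both replicates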;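 further: 0% = vehicle mean plus 3 SD and 100% = vehicle minus no-stimulus blank window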
KCNQ2 W236L pot: KCNQ2 potentiators acting on retigabine-insensitive rat KCNQ2 W236L mutant; current increase over 3SD of negative controls (%), active compounds read high, % at 25 µM; shares compounds with KCNQ2 pot; AID 2558; CHO KCNQ2-W236L, automated patch clamp current; 10% of 940 active;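 active means current increase at least 3 SD of the untreated controls above them in both duplicate recordings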
* marks the source's active call; other numbers are inactive results; i = inactive; . = no result given. Sampled rows, rich in hits. Any-hit rate of the full collection: about 1.6%.

SMILES | KCNQ2 pot | KCNQ2 inh | Kir21 confirm | HEK293 Tl flux | others
CCCCCCCC(=O)NNC(=O)Cc1ccccc1 | 0.67 | i | . | .
CCOc1cc(CNCCSc2nnnn2C)cc(Br)c1OCc1ccccc1F | 0.49 | i | . | .
S=C(Nc1ccccc1Cl)N(CCN1CCCCC1)Cc1ccco1 | . | i | . | .
O=C(NC(=S)NCCc1ccc(Cl)cc1)c1ccco1 | 1.9 | i | . | .
CCCN1C(=O)/C(=C/c2ccc(C)o2)SC1=Nc1ccc(OC)cc1 | . | i | . | .
COc1ccc(Br)cc1CN(C)CC(O)COc1ccc(Br)cc1 (configuration not stated) | -6.3 | -6.3* | 70%* | i
Cc1cc(C)c(S(=O)(=O)NC2CC3CCC2C3)c(C)c1 (configuration not stated) | . | i | . | .
CC(=O)Nc1cccc(Oc2ncnc3scc(-c4ccc(C(C)C)cc4)c23)c1 | 0.41 | i | . | .
COc1ccc(CNC(=O)COc2ccc(S(=O)(=O)N3CCOCC3)cc2C)cc1 | . | i | . | .
COc1ccc(/C=C2/SC(=S)N(NS(=O)(=O)c3ccccc3)C2=O)cc1 | 3.5 | i | . | .
COc1ccccc1N1CCN(Cc2ccc(OC)c(OC)c2OC)CC1 | . | i | . | .
O=C(NC(=S)Nc1nc(-c2ccccc2)cs1)c1ccco1 | 5.4* | i | i | i | CHO-K1 ctr=-3;KCNQ1 pot spec=81*;KCNQ2 pot confirm=1.2*;Kir2-1 sel=-35;KCNQ2 W236L pot=i
CC(C)c1ccc(NC(=S)NC2CCCCCC2)cc1 | . | i | . | .
Oc1ccc(COCc2ccccc2)c2cccnc12 | 5.9* | i | i | i | CHO-K1 ctr=15*;KCNQ1 pot spec=-13;KCNQ2 pot confirm=1.0*;Kir2-1 sel=-46;KCNQ2 W236L pot=i
Cc1nn(C)c2nc(-c3cccs3)cc(C(F)(F)F)c12 | . | i | . | .
O=c1[nH]cnc(O)c1C(c1ccc2c(c1)OCO2)c1c(O)nc[nH]c1=O | . | i | . | .
COc1ccc(CNC(=O)C2CCCN(S(=O)(=O)c3ccccc3)C2)cc1 (configuration not stated) | . | i | . | .
COc1ccc(CC(=O)Nc2ccc3c(c2)CCC3)cc1 | 1.7 | i | . | .
Oc1ccccc1Nc1nc(NCC2CCCO2)c2ccccc2n1 (configuration not stated) | . | i | 46%* | i
COC(=O)C1=NN(C(=O)c2cccc(Br)c2)C(O)(c2ccc(Cl)cc2)C1 (configuration not stated) | 16* | i | i | i | CHO-K1 ctr=18*;KCNQ1 pot spec=-8;KCNQ2 pot confirm=65*;Kir2-1 sel=-24;KCNQ2 W236L pot=i
CC1CCN(CC(=O)N2c3ccccc3CC2C)CC1 (configuration not stated) | 0.66 | i | . | .
CCN(Cc1ccncc1)C(=O)c1ccccc1NS(=O)(=O)c1ccc(Br)cc1 | 1 | i | . | .
c1ccc(COc2ccc(OCCCNC3CCCC3)cc2)cc1 | . | i | 30%* | i
Cc1ccc(-c2nnc(N3CCN(C(=O)c4cccs4)CC3)c3ccccc23)cc1 | . | i | . | .
O=C(Nc1ccccc1)Nc1ncc([N+](=O)[O-])s1 | 7.8* | i | i | i | CHO-K1 ctr=-23;KCNQ1 pot spec=90*;KCNQ2 pot confirm=15*;Kir2-1 sel=-67;KCNQ2 W236L pot=i
COc1ccc(C)cc1Nc1c2c(nc3ccccc13)CCC2 | 0.19 | i | i | i
O=C(c1c[nH]c(C(=O)C(Cl)(Cl)Cl)c1)c1ccc(F)cc1Cl | 6.6* | i | i | i | CHO-K1 ctr=-4;KCNQ1 pot spec=-20;KCNQ2 pot confirm=4.6*;Kir2-1 sel=-40;KCNQ2 W236L pot=i
COc1ccc(C(=O)Nc2c(-c3ccccc3)nc3ccccn23)c(OC)c1 | . | i | . | .
CC1CCCC(C)N1C(=O)COC(=O)c1ccc(O)cc1 (configuration not stated) | 0.92 | i | . | .
